Compounds with a hit are over-represented: about 11% of the library has one in this group of screens.
HP1b binding inh – inhibitors of HP1-beta chromodomain binding to methylated histone tails. AlphaScreen HP1-beta / biotin-H3K9me3 peptide binding. Potency, µM (series often up to 114 µM), inactives show top-dose activity change, negative = inhibition, hits mostly inhibitors. 0.56% of 390,000 active. AID 540317; note: potency is the fitted concentration of half-maximal effect; nearly all actives have a fitted effect of over 70% in size
Target sequence (P83916 whole entry, looked up): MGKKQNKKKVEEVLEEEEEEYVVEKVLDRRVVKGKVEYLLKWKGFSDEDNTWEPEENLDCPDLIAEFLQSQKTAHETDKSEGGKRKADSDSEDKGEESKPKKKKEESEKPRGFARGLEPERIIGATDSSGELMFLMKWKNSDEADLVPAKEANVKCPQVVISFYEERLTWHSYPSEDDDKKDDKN
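HP1-beta protein (50 nM final) preincubated 30 min at room temperature with biotinylated H3(1-18)K9me3 peptide (50 nM) in PBS pH 7.4, 0.01% Tween-20, then compound added for 30 min. AlphaScreen streptavidin donor/nickel chelate acceptor beads (10 ug/mL final), 30 min dark, luminescence read.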
L3MBTL1 inh – inhibitors of human L3MBTL1 | AlphaScreen L3MBTL1–H3K9me1 peptide binding | Q9Y468 | 0.66% of 230,000 active | Potency, µM (titrated, usually from 57.1 µM), without a hit: top-dose activity, negative = inhibition, actives largely listed as inhibitors; note: potency is the fitted concentration of half-maximal effect; % is set by controls: 0 for no effect and ±100 for the full control effect; nearly all actives have a fitted effect of over 60% in size
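AlphaScreen assay: L3MBTL1 (50 nM final) was preincubated 30 min at room temperature with biotinylated H3(1-15)K9me1 peptide (75 nM final), then 30 min with library compounds; streptavidin donor and nickel chelate acceptor beads (10 ug/mL final) added, 30 min dark.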
G9a inh – blocks human histone lysine methyltransferase G9a; Q96KQ7; G9a H3K9 monomethylation, AlphaScreen, 2 h; Potency, µM (titrated, usually from 102 µM), for the others: at the highest dose activity, negative = inhibition, most hits filed as inhibitors; 8.8% of 350,000 active; AID 504332; note: potency is the fitted concentration of half-maximal effect; % is set by controls: 0 for no effect and ±100 for the full control effect; nearly all actives have a fitted effect of over 75% in size
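Chemiluminescent proximity detection of H3K9 monomethylation, read after 10 min bead incubation in the dark. Reaction: 20 nM G9a, 500 nM biotin-H3K9 peptide, 20 uM SAM cofactor, 2 h, room temperature, following 15 min enzyme-compound preincubation.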
JMJD2A Tudor inh – inhibitors of human JMJD2A Tudor domain; O75164; AlphaScreen JMJD2A-Tudor / H3K4me3 peptide binding; Potency, µM (top dose mostly 114 µM), for inactives: at the highest dose activity change, negative = inhibition, actives largely listed as inhibitors; 4.4% of 390,000 active; note: potency is the fitted concentration of half-maximal effect; % is set by controls: 0 for no effect and ±100 for the full control effect; nearly all actives have a fitted effect of over 50% in size
PI5P4Ka inh – PI5P4K alpha (human) kinase inhibition; PI5P4Kalpha enzyme, ADP-Glo luminescence, 60 min; active compounds read low; max response, %; 1.2% of 330,000 active; active = max response of -50% or lower; inconclusive = between -30% and -50%; inactive = -30% or higher; note: value at the top dose of about 77 µM; % is set by controls: 0 for no effect and ±100 for the full control effect
Target sequence (P48426 whole entry, looked up): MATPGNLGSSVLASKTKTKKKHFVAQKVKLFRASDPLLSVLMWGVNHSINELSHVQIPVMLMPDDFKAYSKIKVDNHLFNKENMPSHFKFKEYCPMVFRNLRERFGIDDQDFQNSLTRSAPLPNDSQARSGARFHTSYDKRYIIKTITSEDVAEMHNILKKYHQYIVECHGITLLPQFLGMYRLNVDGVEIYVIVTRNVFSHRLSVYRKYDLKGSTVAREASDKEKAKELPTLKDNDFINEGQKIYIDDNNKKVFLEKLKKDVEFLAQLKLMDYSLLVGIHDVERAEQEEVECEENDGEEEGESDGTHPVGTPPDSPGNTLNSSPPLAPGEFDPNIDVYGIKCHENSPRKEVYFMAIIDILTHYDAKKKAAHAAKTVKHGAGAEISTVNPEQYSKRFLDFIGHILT
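ADP-Glo luminescence end-point read after a 60 min room-temperature kinase reaction of PI5P4Kalpha plus substrate, initiated with ATP at 5 microM final. Buffer: 0.038 M HEPES pH 7.4, EGTA, 0.1% CHAPS, 5% DMSO.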
BAZ2B block – blocks human BAZ2B; AlphaScreen BAZ2B-H3K14Ac peptide displacement; Potency, µM (top dose mostly 114 µM), for the others: top-dose activity change, negative = inhibition, usual class: inhibitors; 4.4% of 360,000 active; AID 504333; note: potency is the fitted concentration of half-maximal effect; % is set by controls: 0 for no effect and ±100 for the full control effect; nearly all actives have a fitted effect of over 60% in size
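In this displacement format the biotinylated H3(5-23) peptide acetylated at Lys14 serves as ligand at 50 nM, with BAZ2B at 50 nM in PBS pH 7.4 containing 0.01% Tween-20. Donor and acceptor beads are 10 ug/mL final.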
Active calls of the source: *; ? = inconclusive; nt = not tested or not shown; ! = repeats disagree; [ ] = remark or other dose. Unless noted, calls come from the whole dose curve; as a rule, active = well fitted inhibition curve with a large enough effect; inconclusive = small, poorly fitted or top-dose-only effect; inactive = no such curve, though single readings can be large or run the other way.

SMILES	HP1b binding inh	L3MBTL1 inh	G9a inh	JMJD2A Tudor inh	PI5P4Ka inh	BAZ2B block
COc1ccc(Cl)cc1NC(=O)CSc1nnc2[nH]c(=O)cc(-c3ccccc3)n12	43%	nt	33%[59 µM]	-10%	nt	0%
NC(=O)[C@@H]1CCCNc2c(I)cc([N+](=O)[O-])cc2C(=O)N[C@@H](Cc2ccccc2)C(=O)N[C@@H](Cc2cnc[nH]2)C(=O)N1	8%	-5%	8.9µM*	?	3	50µM*
COc1ccc(Cl)cc1NC(=S)NCc1ccccn1	10%	-3%	20µM*	-14%	-7	-7%
O=C(O)Cc1ccc(C(=O)c2ccc(Cl)cc2Cl)s1	135%	64%	9%	118%	4	166%
O=c1c2ccccc2n(Cc2cccc(Cl)c2)c(=O)n1CCc1ccccc1	16%	nt	57%[59 µM]	-5%	nt	17%
COC(=O)c1cnc(N2CCN(c3ccc(OC)cc3)CC2)c2ccccc12	-13%[57 µM]	nt	13µM*	25µM*	nt	22µM*
Cc1ccccc1C(=O)N1CC(=O)Nc2ccc(Cl)cc2C1c1ccccc1 (stereo not given)	4%	nt	?	-32%	nt	-16%
CCOC(=O)N1CCN(CCC(=O)Nc2cc(C)ccc2C)CC1	?	-3%	50µM*!	2%	-1	-10%
COc1ccc(CNC(=O)c2cc3ccccn3n2)c(OC)c1	6%	nt	-2%[59 µM]	-15%	nt	?
Cc1ccccc1NC(=S)NCCSc1ccc(Cl)cc1	7%	nt	33%[59 µM]	89µM*	-2	?
CC(C)(C)OC(=O)N1CCC(c2c(C(=O)N3CCN(C(=O)c4ccco4)CC3)cnn2-c2ccc(Cl)cc2)CC1	39%	nt	-7%[59 µM]	-3%	nt	8%[57.1 µM]
CC1CCN(S(=O)(=O)c2ccc3c(c2)CCN3)CC1	39%	nt	17%[59 µM]	-25%	nt	-25%
COc1cccc(C(=O)Nc2cccc(OCc3cc(=O)n4cccc(C)c4n3)c2)c1	35%[57 µM]	nt	-31%[59 µM]	3%	nt	6%
COc1cccc(NC(=O)c2nnn(CC(=O)Nc3cc(C)cc(C)c3)c2N)c1	8%	nt	12%[59 µM]	28µM*	-16	-6%
CCc1ccc(C(=O)Nc2cccc(-c3nc4cc(C(C)C)ccc4o3)c2)cc1	45%	nt	5%[59 µM]	3%	nt	-4%
Cc1cc(C)c(-c2c(O)c3cccc4c3n(c2=O)CCC4)c(C)c1	-7%	14%	16%[59 µM]	-11%[11.4 µM]	6	-1%
CCOC(=O)C1=C(N)N2C(=O)CSC2=C(C(=O)OC)C1	38%	-2%	50µM*	-30%	-12	?
COc1ccc(C(=O)Nc2nc(-c3ccc(Br)cc3)ns2)cc1	54%	nt	9%[59 µM]	11%	nt	5%
O=c1ccc2cc(S(=O)(=O)NCc3ccc(Cl)cc3)ccc2[nH]1	8%	nt	-42%[59 µM]	?	nt	?
O=C(CCC1CCCN(C(=O)CC2=CCCCC2)C1)N1CCN(c2ccccn2)CC1 (stereo not given)	-17%	-6%	14%	14µM*	?	-3%
COc1ccc(NC(=O)CCc2nnc3n(CC(C)C)c(=O)c4ccccc4n23)cc1	10%	nt	2%[59 µM]	-16%	nt	4%
O=C(NCC(c1ccc2c(c1)OCO2)N1CCN(c2ccccc2)CC1)C(=O)Nc1cccc(F)c1 (stereo not given)	6%[57 µM]	nt	-30%[59 µM]	-23%	nt	-1%
CC(C)(C)OC(=O)N1CCC(c2c(C(=O)NCC3CCN(C4CCCC4)C3)cnn2-c2ccccc2Cl)CC1 (stereo not given)	33%	nt	71µM*	-20%	-6	-17%
COc1cccc(N2CCN(c3ncnc4c3c(-c3ccccc3)cn4-c3ccc(F)cc3)CC2)c1	16%	nt	-3%[59 µM]	-29%	nt	-3%
CCc1nnc2c(NCc3ccc(F)cc3)nc3ccccc3n12	40%	nt	-35%[59 µM]	-17%	nt	1%
SMILES	HP1b binding inh	L3MBTL1 inh	G9a inh	JMJD2A Tudor inh	PI5P4Ka inh	BAZ2B block
Cc1cccc(N2CCN(C(=O)Cn3c(-c4cccs4)cc4ccccc43)CC2)c1C	17%	nt	-9%[59 µM]	-23%	nt	-12%
NNc1ccc(Cl)nn1	79µM*	-23%	nt	8.9µM*	5	20µM*
O=Cc1ccc(-c2ccccc2C(=O)O)o1	11%	-10%	?	-3%	13	-22%
COc1ccc(OCC(=O)N/N=C/c2ccc(OC)c(OC)c2C(=O)O)cc1	34%	10%	2%[59 µM]	3%	-3	-3%
COc1ccc(/C=C/C(=O)c2cc3c(cc2N)OCO3)cc1	40µM*	nt	18µM*	28µM*	11	22µM*
O=[N+]([O-])c1cc(Cl)ccc1Nc1ccccc1	18µM*	28µM*	11µM*	28µM*	14	5µM*
CC1(C)CC(=O)c2cc(-c3nc(-c4ccc(Cl)cc4)cs3)c(=O)[nH]c2C1	29%	nt	14µM*	3%	nt	1%
Cc1ccccc1CNC(=O)C1CCN(c2nnc(-n3c(C)ccc3C)s2)CC1	6%	nt	-2%[59 µM]	-22%	nt	-9%
NC(=O)CC(NC(=O)c1ccccc1)c1ccc(NC2CCN(Cc3ccccc3)CC2)c([N+](=O)[O-])c1 (stereo not given)	16%	-4%	50µM*	-27%	-4	?
COc1ccccc1N1CCN(C(=O)C(C)CS(=O)(=O)c2ccc3c(c2)NC(=O)CS3)CC1 (stereo not given)	38%	nt	?	21%	-11	56µM*
Cc1ccc(N2C(S)=C(C#N)C(=O)NC23CCCCC3)cc1	19%	3%	28µM*	-22%[57.1 µM]	3	-9%
Oc1ccc(/C=N/Nc2ncnc3nc[nH]c23)cc1	24%	nt	nt	-15%	-66*	-8%
C(=N\N1CCN(Cc2ccccc2)CC1)/c1ccccc1	5%	nt	?	-10%[11.4 µM]	3	?
S=c1[nH]nc(-c2ccc(Cl)cc2)n1Cc1ccccc1	6%	-12%	1.4µM*	?	nt	-6%
CN1CCCN(Cc2ccccc2Br)CC1	?	-13%	22µM*	0.89µM*	-5	?
CCN(CC)c1ccc(NC(=O)COCc2cc(-c3ccc4c(c3)OCO4)on2)c(C)c1	?	nt	4.5µM*	20µM*	nt	22µM*
COc1ccc(CNC(=O)Cc2c(C)c3cc4c(C)coc4cc3oc2=O)cc1	4%	nt	2%[59 µM]	-29%	nt	-15%
CN(C(=O)c1oc(=O)c2ccccc2c1-c1ccccc1)c1cccc(Cl)c1	13%	nt	-30%[59 µM]	-27%	nt	?
O=[N+]([O-])c1cccc(/C=C2\CCC(/C=N/Nc3ccc4ccccc4n3)=C2N2CCOCC2)c1	-22%	-12%	8%[59 µM]	-22%	3	?
COc1cc(N=Nc2ccc3ccccc3c2)ccc1O	?	?	-47%[12.7 µM]	40µM*	44	25µM*
CC1=CS(=O)(=O)CC1Sc1ncn[nH]1 (stereo not given)	11%	19%	?	?	0	-10%
COc1ccccc1CNC(=O)c1cnc2sc(N3CCCCC3)nn2c1=O	-18%	nt	-22%[59 µM]	-15%	nt	-10%
